The list is not random: actives were taken first. Their share in the collection is about 0.88%.
TRHR PAM: allosterically enhances the human TRH receptor; P34981; TRHR cells, fluo-8 calcium fluorescence, EC20 TRH enhancement; enhancement, % at 2 µM; 360,000 compounds, 0.66% hits; in the data active = enhancement above about 30%; note: 0% is about no effect
Target sequence (P34981 whole entry, looked up): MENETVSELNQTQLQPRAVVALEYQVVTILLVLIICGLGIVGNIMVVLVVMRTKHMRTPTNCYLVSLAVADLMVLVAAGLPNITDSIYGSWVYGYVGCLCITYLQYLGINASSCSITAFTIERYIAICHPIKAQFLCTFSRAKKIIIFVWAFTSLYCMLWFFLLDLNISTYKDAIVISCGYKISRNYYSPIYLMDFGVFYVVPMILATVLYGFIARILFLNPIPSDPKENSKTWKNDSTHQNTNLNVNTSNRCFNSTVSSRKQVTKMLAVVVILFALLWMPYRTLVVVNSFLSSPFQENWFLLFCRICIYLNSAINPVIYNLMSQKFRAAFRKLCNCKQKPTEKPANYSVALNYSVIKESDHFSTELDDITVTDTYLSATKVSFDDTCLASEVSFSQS
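TRHR-expressing cells loaded with fluo-8 calcium dye were read kinetically (ex 480/em 530) during compound addition, then stimulated with an EC20 of TRH (10 nM final). Enhancement of the Gq-mediated intracellular calcium response was scored.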
TRHR agonist: activates the human TRH receptor | P34981 | TRHR cells, calcium flux fluo-8, FDSS agonist mode | activation, % at 2 µM | 360,000 compounds, 0.18% hits | AID 493084; in the data active = activation above about 30%; note: 0% is about no effect
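Agonist-mode FDSS calcium read (Ex 480/Em 530, 1 s cycles) in 1536-well TRHR cells with fluo-8 dye, after 10-cycle baseline and 23 nL compound addition; TRH at EC20 (10 nM final) added afterwards for the enhancer phase.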
CBFb RUNX1 block: blocks binding between human CBF-beta and RUNX1. 230,000 tested, under 10 active. Potency, µM (doses to about 59.8 µM), inactives show at the highest dose activity, negative = inhibition, most hits filed as inhibitors. AID 1477. AlphaScreen CBFb-His/RUNX1-biotin binding, biochemical; note: % of control where 0% means no effect
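Room-temperature protein-protein interaction test with 30 nM each of His-tagged CBF-beta and biotinylated RUNX1, 15 min with compound, then 90 min with nickel plus streptavidin beads. Signal read in AlphaScreen mode.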
IL2 activator: activators of IL-2; IL-2 activation reporter assay, cell-based qHTS; stimulated with anti-CD3/CD4/CD28 beads; in transgenic mouse T cells; 360,000 compounds, 0.065% hits; activation, % (series mostly up to about 46 µM); in the data active = activation above about 50%; note: 0% is about no effect
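Screening format: compound pinned onto unstimulated transgenic mouse T cells, 60 min incubation, then anti-CD3/anti-CD4/anti-CD28 bead stimulation for 18 hours at 37 degrees C, followed by EGFP and DsRed detection.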
Epigenetic reg: derepresses silenced GFP reporter in murine cells | Potency, µM (highest dose often 53.9 µM), without a hit: top-dose GFP activation, actives largely listed as activators | 280,000 compounds, 0.2% hits | murine LDR cells, GFP reporter derepression, 30 h; note: potency is the fitted concentration of half-maximal effect; % of control where 0% means no effect; nearly all actives have a fitted effect of over 60% in size
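Reporter derepression read as number of fluorescent GFP-positive objects, 20-120 um in size, counted by laser-scanning cytometer. Mouse LDR line with an epigenetically silenced CMV-GFP locus; compound incubation 30 h, 37 C.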
MBNL1 CUG block: blocks human MBNL1 binding to CUG repeat RNA; AID 2675; Potency, µM (titrated, usually from 57.5 µM), without a hit: top-dose activity change, negative = inhibition, actives largely listed as inhibitors; Q9NR56; TR-FRET MBNL1-His/biotin-(CUG)12 binding, 665/545 ratio; 280,000 compounds, 0.036% hits; active = well fitted inhibition curve with a large enough effect in the signal ratio, with a control signal flat, not every such curve was filed as active; the % refers to the signal ratio; note: potency is the fitted concentration of half-maximal effect; % is set by controls: 0 for no effect and ±100 for the full control effect
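MBNL1-His + Biotin-(CUG)12, cpd titration 92 nM–58 uM; Tb anti-His Ab 0.055 ng/ul, SA-XL665 5 nM (final); 60 min RT; ratiometric 665/545 nm, Ex 340 nm; normalized to buffer and full-complex controls.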
* marks the source's active call; other numbers are inactive results; ? = inconclusive; . = no result given; [ ] = another dose, or the depositor's remark. Unless noted, calls come from the whole dose curve; as a rule, active = well fitted curve in the direction sought with a large enough effect; inconclusive = small, poorly fitted or top-dose-only effect, or another doubt; inactive = no such curve, though single readings can be large; an effect the other way counts as inactive or inconclusive.

SMILES	TRHR PAM	TRHR agonist	CBFb RUNX1 block	IL2 activator	Epigenetic reg	MBNL1 CUG block
Cc1ccc(/C=C/c2ccc(N(C)C)cc2)[n+](C)c1	4	19	.	?	.	?
Clc1cccc(OCCCCN2CCCCC2)c1	34*	0	.	-1	.	1%
Cn1cc(-c2ccccc2C(N)=O)c(=O)c2cc(Cl)ccc21	-5	0	15%	-1	0%	6%
CCOC(=O)CNC(=O)CSc1cn(CC(=O)N2CCCCCC2)c2ccccc12	3	-1	.	.	-2%	.
COc1ccc(/C(=C/Nc2cccc(Br)c2)C(C)=O)cc1OC	41*	-1	-25%	1	0%	1%
CC(C)C[C@H](N)c1cn([C@@H](CCCCN)C(=O)N2CCNCC2)nn1	31*	0	8%	0	-1%	1%
Cc1ccc(Cl)cc1N1CCN(C(=O)c2cc3ccc4cccnc4c3[nH]2)CC1	30*	-1	.	.	0%	.
Cc1ccc(S(=O)(=O)c2cc3cc(C(=O)O)ccc3oc2=O)cc1	8	-1	.	.	0%	.
CCOc1ccccc1Nc1nnc(-c2cc3cc(OC)ccc3oc2=O)s1	-2	4	.	.	18µM*	.
CCOc1ccc(NC(=O)C2CCN(c3nc4ccccc4[nH]3)CC2)cc1	3	0	.	.	1%	.
CCn1c(SCC(N)=O)nc2c1c(=O)n(C)c(=O)n2C	2	1	5%	-2	1%	-8%
CCOc1ccc(C(=O)Nc2cc(S(=O)(=O)Nc3ccccc3Cl)ccc2N2CCOCC2)cc1	40*	-1	-2%	0	-1%	3%
COc1ccc(CCNC(=O)CSc2ncc3c(n2)-c2cc(Cl)ccc2N(Cc2ccccc2)S3(=O)=O)cc1OC	-4	1	.	.	?	.
CCOC(=O)C1CCN(C(=O)COC(=O)c2cccc(F)c2)CC1	36*	0	-5%	0	-1%	.
COc1ccc(/C=C(/C#N)c2nc(-c3ccc(-c4ccccc4)cc3)cs2)cc1OC	3	-1	.	.	10µM*	.
COc1ccccc1C(=O)NC(=S)NNC(=O)c1sc2ccccc2c1Cl	3	36*	-3%	-1	-2%	?
COc1ccc2c(n1)Sc1nc3ccccc3nc1N2	10	90*	7%	260*	6.3µM*	10%
Cc1ccc(N2C(=O)c3cccc4c(N)ccc(c34)C2=O)c2cccnc12	26	158*	7%	317*	4µM*	?
CCOC(=O)N1CCN(C(=O)CCn2c(=O)[nH]c3ccsc3c2=O)CC1	-5	0	?	1	0%	-2%
Cc1ccccc1CS(=O)(=O)CCC(=O)NCCCN1CCN(c2ccccc2F)CC1	6	0	1%	1	-1%	-8%
COc1ccc(CC(=O)OCC(=O)NC(=O)NC2CCCC2)cc1	-1	-1	.	1	.	.
O=C1c2ccccc2C(=O)c2c1cccc2N(CCO)CCO	-2	0	.	-1	.	?
CC(=O)c1ccc(N2CCN(C(=O)Cc3ccccc3)CC2)c(F)c1	-6	2	.	-2	.	8%
Cc1ccc(OCCCN2CCOCC2)c([N+](=O)[O-])c1	31*	1	-4%	0	-2%	12%
CCOc1ccc(NC(=O)c2sc3nc4c(c(-c5ccc(OC)cc5)c3c2N)C(=O)CC(C)(C)C4)cc1	7	0	.	.	11µM*	.
SMILES	TRHR PAM	TRHR agonist	CBFb RUNX1 block	IL2 activator	Epigenetic reg	MBNL1 CUG block
Cc1cccc(CCNC(=O)CN(C)S(=O)(=O)c2ccc3c(c2)c(=O)n(C)c(=O)n3C)c1	-7	0	-2%	2	0%	?
CCCCCn1c(=O)c(C(=O)c2ccccc2)nc2ccccc21	-8	0	-9%	3	-3%	?
CCn1cc(C(=O)OCC(=O)N(C)C2CCS(=O)(=O)C2)c(=O)c2ccc(C)nc21 (stereo unspecified)	31*	0	5%	2	3%	4%
CN(C)S(=O)(=O)c1cccc(NC(=O)COC(=O)CCOc2ccccc2)c1	33*	0	0%	0	0%	-4%
Cc1ccc(N=C(NO)c2cnccc2C(F)(F)F)c(C)c1	32*	0	.	-3	.	-2%
CC(C)CNC(=O)COC(=O)c1cc(S(=O)(=O)N2CCCCC2)ccc1N1CCOCC1	32*	0	-3%	0	-5%	-11%
CCCNC(=O)C1=CC(c2ccc3c(c2)OCO3)=NS(=O)(=O)N1C	-4	0	.	.	-2%	.
CC(C)CC(NC(=O)c1cccc(Cl)c1)C(=O)O (stereo unspecified)	8	1	-11%	-1	1%	-17%
O=C(c1cc(-c2ccc(Cl)cc2Cl)on1)N1CCCC1	-2	-1	.	-2	.	-1%
O=C(Cn1nc(C(=O)O)c2ccccc2c1=O)Nc1cc(Cl)ccc1-n1cncn1	37*	-1	.	2	.	.
CCc1ccccc1NC(=O)CSc1nnc(C2CC2)n1CC1CCCO1 (stereo unspecified)	31*	-2	.	0	.	-2%
O=C(CSc1nnc2scc(-c3ccc(Cl)cc3)n12)Nc1ccccc1F	0	-1	.	.	-1%	.
CC(C)NCC(O)c1ccc(O)c(O)c1 (stereo unspecified)	36*	0	-16%	1	0%	-6%
COc1cc(C(CC(=O)Nc2cccc(C(C)=O)c2)N2Cc3ccccc3C2=O)cc(OC)c1OC (stereo unspecified)	0	0	.	.	11%	.
COC(=O)c1sc2nc(C)cc(C)c2c1N	1	-1	7%	0	2%	?
Nc1cc(-c2ccccc2)c[nH]c1=O	1	1	.	.	.	.
O=C(CCN1C(=O)/C(=C/C=C/c2ccccc2)SC1=S)Nc1ccccn1	39*	0	-17%	-1	14µM*	19%
COc1ccc(CCNC(=O)CCn2c(=O)c3ccccc3n(CC(=O)Nc3ccc(C)cc3C)c2=O)cc1OC	-2	-1	.	.	6%	.
Cc1sc2ncn(CC(=O)NCCCC(=O)N3CCN(Cc4ccc5c(c4)OCO5)CC3)c(=O)c2c1C	31*	0	-1%	0	-3%	-22%
CCc1ccc(N(CC(=O)NC2CCCC2)C(=O)CCC(=O)Nc2ccccn2)cc1	31*	1	.	0	.	0%
Cc1cc(C)cc(Nc2cc(=O)n(C3CCCCC3)c(=O)[nH]2)c1	-4	2	0%	0	-1%	-10%
